Experimental data as given in PubChem BioAssay.
Activity calls are given as the source filed them.

Experiments:
[1] = small molecules captured by biotinylated probe aFSTL3 – biochemical, small-molecule microarray, fluorescence 635/667, stem cell growth factor project, primary screen (AID 1064); settings: higher = more signal;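 note: measures binding of the biotinylated anti-FSTL3 antibody to printed compounds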
[2] = binders from COS7 lysate, DM2A8 probe, primary screen, torsin A project, cell lysate, small-molecule microarray, fluorescence 635/667 (AID 1065); settings: higher = more signal, COS7 lysate expressing mutant human TOR1A
[3] = small molecules captured by biotinylated probe aFGF2 – biochemical, small-molecule microarray, fluorescence 635/667, stem cell growth factor project, primary screen (AID 1067); settings: higher = more signal;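 note: measures binding of biotinylated aFGF2 protein to printed compounds on slides; z-score merges feature fluorescence and signal-to-noise across triplicate slides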
[4] = small molecules captured by biotinylated probe aFGF10 – biochemical, small-molecule microarray, fluorescence 635/667, stem cell growth factor project, primary screen (AID 1071); settings: higher = more signal;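 note: score merges 667 nm spot intensity and signal to noise from triplicate slides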
[5] = target: Neurogenic locus notch homolog protein 2 (Homo sapiens) (UniProt Q04721); assay: small molecules binding Notch2 protein – biochemical, small-molecule microarray, 635 nm fluorescence, stem cell growth factors, primary screen (AID 1073); settings: higher = more signal
[6] = target: Pro-neuregulin-1, membrane-bound isoform (Homo sapiens) (UniProt Q02297); assay: small molecules binding neuregulin-1 protein – biochemical, small-molecule microarray, fluorescence 635/667, psychiatric disease protein project, primary screen (AID 1075); settings: NRG1 binding, 635 nm fluorescence, higher = more signal;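 note: score combines 667 nm spot fluorescence with signal to noise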
[7] = system: Neuregulin-1 EGF-like domain; assay: small molecules binding NRG1 EGF domain – biochemical, small-molecule microarray, 635 nm fluorescence, primary screen (AID 1081); settings: higher = more signal;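 note: binding of the protein to compounds printed on small-molecule microarray slides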
[8] = FRG1 expression reporter modulators in myotubes – cell-based, C2C12 myotubes, firefly/Renilla luciferase, luminescence, FRG1 inhibition for FSHD, primary screen (AID 1084); settings: FRG1 promoter luciferase, higher = more signal, called active from +8 up or from −8 down
[9] = small molecules captured by biotinylated probe aFST – biochemical, small-molecule microarray, fluorescence 635/667, stem cell growth factor project, primary screen (AID 1086); settings: higher = more signal;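 note: score merges 667 nm fluorescence with signal-to-noise of each printed compound spot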
[10] = binders of probe aHhip on microarray, primary screen, stem cell growth factor project, biochemical, small-molecule microarray, fluorescence 635/667 (AID 1087); settings: higher = more signal;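 note: score merges spot fluorescence at 667nm with spot signal to noise ratio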
[11] = system: PRMT1 (protein arginine N-methyltransferase 1); assay: small molecules binding arginine methyltransferase PRMT1 – biochemical, small-molecule microarray, 635 nm fluorescence, primary screen (AID 1088); settings: higher = more signal;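 note: binding of Prmt1 protein to compounds spotted on small-molecule microarray slides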
[12] = growth effects on S. cerevisiae YJM789 – YJM789 clinical isolate, OD600, 24 h, basal, primary screen (AID 1089); settings: higher = more signal, called active from +8 up or from −8 down;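 note: growth of clinical yeast isolate S. cerevisiae YJM 789 seeded 1000 cells per well; test concentration not given here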
[13] = S. pombe growth modifiers, basal conditions – strain 972, OD600, 24 h, no modulator, primary screen (AID 1090);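 note: basal condition with compound alone and no growth modifier present; test concentration not given here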; settings: S. pombe 972 growth, higher = more signal, called active from +8 up or from −8 down
[14] = budding yeast growth modifiers under rapamycin – strain BY4716, OD600, 96 h, primary screen (AID 1091); note: test concentration not given here; settings: S. cerevisiae BY4716 + rapamycin, higher = more signal, called active from +8 up or from −8 down
[15] = target: Torsin-1A-interacting protein 2 (Homo sapiens) (UniProt Q8NFQ8); assay: small molecules binding lysate-expressed LULL1 – cell lysate, human LULL1 lysate, 635/667 nm fluorescence, primary screen (AID 1092); settings: small-molecule microarray, hLULL1 lysate binding, 635 nm fluorescence; higher = more signal;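 note: probe is lysate of COS7 cells overexpressing human LULL1; score merges per-feature 667 nm fluorescence with signal-to-noise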
[16] = optical density change of DRC41 E. coli – strain DRC41, OD650, 24 h, E. coli filamentation project, primary screen (AID 1093);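 note: MC1000 strain lacking acrAB efflux and sulA so SOS filamentation is blocked; test concentration not given here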; settings: E. coli DRC41 growth, higher = more signal, called active from +8 up or from −8 down
[17] = probe aLefty2 binding to arrayed compounds – biochemical, biotinylated probe, 635/667 nm fluorescence, primary screen (AID 1094); settings: small-molecule microarray, higher = more signal;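 note: score merges spot fluorescence near 667 nm with spot signal-to-noise ratio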
[18] = system: Noggin (protein binding on small-molecule microarray); assay: small molecules binding Noggin protein – biochemical, 635/667 nm fluorescence, primary screen (AID 1095); settings: 635 nm fluorescence, higher = more signal;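 note: score merges 667 nm feature fluorescence with signal to noise over triplicate slides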
[19] = target: Neurogenic locus notch homolog protein 3 (Homo sapiens) (UniProt Q9UM47); assay: small molecules binding NOTCH3 protein – biochemical, 635/667 nm fluorescence, primary screen (AID 1096); settings: small-molecule microarray, 635 nm fluorescence, higher = more signal
[20] = probe aEGFR binding to arrayed compounds – biochemical, biotinylated probe, 635/667 nm fluorescence, primary screen (AID 1097); settings: small-molecule microarray, higher = more signal;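 note: probe is a biotinylated anti-EGFR antibody binding compounds printed on slides; score combines fluorescence near 667 nm and signal to noise of each spot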

Torsin-1A-interacting protein 2 (Homo sapiens), sequence (Q8NFQ8 whole entry, looked up): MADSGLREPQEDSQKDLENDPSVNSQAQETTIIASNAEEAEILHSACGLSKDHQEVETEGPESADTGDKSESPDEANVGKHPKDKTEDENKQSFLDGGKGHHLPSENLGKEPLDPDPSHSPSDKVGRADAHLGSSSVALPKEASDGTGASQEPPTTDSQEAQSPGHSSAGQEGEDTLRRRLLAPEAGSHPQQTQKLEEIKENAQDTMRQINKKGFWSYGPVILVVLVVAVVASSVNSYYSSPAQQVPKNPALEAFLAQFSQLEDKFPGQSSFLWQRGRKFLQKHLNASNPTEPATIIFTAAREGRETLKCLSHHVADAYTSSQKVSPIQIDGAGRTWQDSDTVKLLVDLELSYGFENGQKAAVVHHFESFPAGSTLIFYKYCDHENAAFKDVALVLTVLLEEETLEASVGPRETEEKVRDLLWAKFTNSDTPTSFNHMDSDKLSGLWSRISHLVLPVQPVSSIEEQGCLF
Neurogenic locus notch homolog protein 2 (Homo sapiens), sequence (Q04721 whole entry, looked up, canonical isoform): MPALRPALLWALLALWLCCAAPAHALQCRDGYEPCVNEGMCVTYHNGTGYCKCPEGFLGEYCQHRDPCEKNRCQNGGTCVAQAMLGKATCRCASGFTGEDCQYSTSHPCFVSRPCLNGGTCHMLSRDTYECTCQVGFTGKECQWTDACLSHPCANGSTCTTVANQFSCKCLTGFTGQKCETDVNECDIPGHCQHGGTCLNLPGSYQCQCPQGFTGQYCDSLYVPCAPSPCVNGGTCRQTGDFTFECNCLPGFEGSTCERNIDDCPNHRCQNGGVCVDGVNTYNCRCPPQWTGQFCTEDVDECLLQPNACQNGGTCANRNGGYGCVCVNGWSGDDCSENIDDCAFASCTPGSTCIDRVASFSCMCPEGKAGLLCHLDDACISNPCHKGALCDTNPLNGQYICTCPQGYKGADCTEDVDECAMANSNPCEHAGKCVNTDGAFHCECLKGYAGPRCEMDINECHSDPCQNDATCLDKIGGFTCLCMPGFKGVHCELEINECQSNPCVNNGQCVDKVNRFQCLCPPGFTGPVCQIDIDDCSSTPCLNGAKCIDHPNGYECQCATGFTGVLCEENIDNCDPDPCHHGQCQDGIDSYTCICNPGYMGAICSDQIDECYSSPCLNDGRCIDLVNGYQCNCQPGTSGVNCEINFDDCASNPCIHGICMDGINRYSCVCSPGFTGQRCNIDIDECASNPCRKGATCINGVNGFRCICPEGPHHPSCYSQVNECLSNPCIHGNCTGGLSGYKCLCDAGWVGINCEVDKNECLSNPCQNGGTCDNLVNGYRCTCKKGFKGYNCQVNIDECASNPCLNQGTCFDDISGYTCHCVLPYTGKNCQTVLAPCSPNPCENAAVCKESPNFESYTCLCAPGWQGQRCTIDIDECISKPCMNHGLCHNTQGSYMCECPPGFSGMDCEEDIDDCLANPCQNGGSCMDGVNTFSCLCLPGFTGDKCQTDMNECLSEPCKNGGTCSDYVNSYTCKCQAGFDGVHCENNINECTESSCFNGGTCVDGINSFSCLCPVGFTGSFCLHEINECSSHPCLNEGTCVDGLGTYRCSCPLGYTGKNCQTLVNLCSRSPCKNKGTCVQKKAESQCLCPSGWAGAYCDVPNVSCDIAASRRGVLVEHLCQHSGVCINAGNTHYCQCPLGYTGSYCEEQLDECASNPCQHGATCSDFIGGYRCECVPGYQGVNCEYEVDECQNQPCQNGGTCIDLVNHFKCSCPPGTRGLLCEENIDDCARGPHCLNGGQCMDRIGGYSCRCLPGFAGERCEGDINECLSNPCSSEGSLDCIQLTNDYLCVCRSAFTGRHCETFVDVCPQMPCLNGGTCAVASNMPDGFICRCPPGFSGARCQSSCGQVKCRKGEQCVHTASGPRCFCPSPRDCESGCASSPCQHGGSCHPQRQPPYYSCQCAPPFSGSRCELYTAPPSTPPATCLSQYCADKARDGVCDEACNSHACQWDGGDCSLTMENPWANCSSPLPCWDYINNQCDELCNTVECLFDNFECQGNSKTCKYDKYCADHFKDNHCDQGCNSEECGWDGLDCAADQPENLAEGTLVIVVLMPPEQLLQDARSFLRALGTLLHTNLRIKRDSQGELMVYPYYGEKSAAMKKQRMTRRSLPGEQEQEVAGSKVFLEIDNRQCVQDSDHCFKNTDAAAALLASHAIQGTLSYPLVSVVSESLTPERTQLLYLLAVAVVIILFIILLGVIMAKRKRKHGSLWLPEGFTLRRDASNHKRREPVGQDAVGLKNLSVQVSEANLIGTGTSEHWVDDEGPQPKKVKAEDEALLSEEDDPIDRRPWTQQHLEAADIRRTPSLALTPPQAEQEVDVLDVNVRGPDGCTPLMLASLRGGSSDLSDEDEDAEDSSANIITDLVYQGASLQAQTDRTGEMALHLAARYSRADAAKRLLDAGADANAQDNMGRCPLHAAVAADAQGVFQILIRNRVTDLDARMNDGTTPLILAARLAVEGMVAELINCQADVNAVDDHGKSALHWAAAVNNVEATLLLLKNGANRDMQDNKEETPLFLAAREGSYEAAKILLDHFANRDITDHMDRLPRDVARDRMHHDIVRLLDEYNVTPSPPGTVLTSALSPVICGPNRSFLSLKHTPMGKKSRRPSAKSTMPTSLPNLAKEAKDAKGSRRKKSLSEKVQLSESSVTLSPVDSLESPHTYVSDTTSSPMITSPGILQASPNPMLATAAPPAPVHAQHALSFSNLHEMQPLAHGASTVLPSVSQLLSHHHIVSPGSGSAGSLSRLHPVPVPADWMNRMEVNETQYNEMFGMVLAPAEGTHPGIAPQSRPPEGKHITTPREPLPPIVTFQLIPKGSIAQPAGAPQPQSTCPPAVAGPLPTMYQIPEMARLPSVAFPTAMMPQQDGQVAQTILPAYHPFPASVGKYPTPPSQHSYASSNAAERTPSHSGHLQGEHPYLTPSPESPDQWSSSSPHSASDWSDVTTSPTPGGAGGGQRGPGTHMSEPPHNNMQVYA
Pro-neuregulin-1, membrane-bound isoform (Homo sapiens), sequence (Q02297 whole entry, looked up, the tested form may be a part, canonical isoform): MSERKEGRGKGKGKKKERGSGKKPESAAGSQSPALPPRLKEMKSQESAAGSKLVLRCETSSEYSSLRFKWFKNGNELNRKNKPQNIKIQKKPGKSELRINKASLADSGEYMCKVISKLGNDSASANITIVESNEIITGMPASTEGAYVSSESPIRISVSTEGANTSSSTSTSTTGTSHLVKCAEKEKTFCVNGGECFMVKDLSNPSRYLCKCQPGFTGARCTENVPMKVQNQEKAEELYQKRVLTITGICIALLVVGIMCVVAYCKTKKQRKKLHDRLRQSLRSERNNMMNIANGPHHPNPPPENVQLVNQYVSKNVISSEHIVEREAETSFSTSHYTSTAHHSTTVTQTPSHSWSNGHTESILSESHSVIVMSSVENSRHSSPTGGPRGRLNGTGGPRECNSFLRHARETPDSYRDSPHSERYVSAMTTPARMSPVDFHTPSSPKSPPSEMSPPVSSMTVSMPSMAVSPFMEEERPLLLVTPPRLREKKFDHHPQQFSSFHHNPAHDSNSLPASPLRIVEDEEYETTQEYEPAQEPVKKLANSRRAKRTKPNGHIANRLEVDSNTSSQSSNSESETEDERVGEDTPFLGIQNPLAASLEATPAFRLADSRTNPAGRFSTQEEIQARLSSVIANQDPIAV

Compound	composite z-score [1]	composite z-score [2]	composite z-score [3]	composite z-score [4]	composite z-score [5]	composite z-score [6]	composite z-score [7]	z-score [8]	composite z-score [9]	composite z-score [10]	composite z-score [11]	z-score [12]	z-score [13]	z-score [14]	composite z-score [15]	z-score [16]	composite z-score [17]	composite z-score [18]	composite z-score [19]	composite z-score [20]
COc1ccc(C(O)C2C=CC3C(=O)N(c4ccccc4)C(=O)C3N2Nc2ccccc2F)cc1OCc1ccccc1 (stereo not given)	0.873	-0.217	0.5	0.775	1.65	1.17	0.99	3.15 (inactive)	1.1	0.0274	0.946	-0.306 (inactive)	0.754 (inactive)	1 (inactive)	2.94	-0.994 (inactive)	0.312	-0.0436	0.386	0.308
Cc1ccc(S[C@]2(C(=O)NCC(F)(F)F)CC(=O)N(C(C)C)[C@@H]2c2ccc(CO)cc2I)cc1	0.163	-0.98	-0.04	0.0063	-0.806	1.08	-0.395	-0.0636 (inactive)	-0.349	-0.374	-0.466	-0.0408 (inactive)	-0.704 (inactive)	2.23 (inactive)	1.15	0.0493 (inactive)	-0.0873	-1.13	-1.01	-0.2
COc1ccc(C#Cc2ccc3c(c2)[C@]2(C(=O)N3)[C@H](c3ccccc3OCCO)N3[C@H](c4ccccc4)[C@H](c4ccccc4)OC(=O)[C@H]3[C@@H]2C(=O)O)cc1	-0.377	0.424	0.0406	1.16	1.34	1.74	1.28	-0.0646 (inactive)	0.336	0.132	1.54	3.22 (inactive)	1.13 (inactive)	0.629 (inactive)	3.09	0.0706 (inactive)	0.111	1.11	1.03	0.122
C=CCN1C(=O)[C@]2(O[C@H](CCO)[C@@H]([Si](C)(C)c3ccc(OC)cc3)[C@@H]2C)c2cc(N3C(=O)c4cccc5cccc3c45)ccc21	-0.0848	0.326	-0.1	0.607	0.322	0.828	1.2	-2.66 (inactive)	-0.17	-0.236	1.46	3.36 (inactive)	2.8 (inactive)	36.8 (active)	2.01	0.577 (inactive)	-0.172	1.69	1.07	-0.137
Cc1ccc(S[C@]2(C(=O)NCCN3CCOCC3)CC(=O)N(Cc3ccccc3Cl)[C@@H]2c2ccc(CO)cc2)cc1	0.268	-0.159	-0.0083	0.701	-0.32	0.956	1.15	-0.0709 (inactive)	-0.0909	-0.0994	-0.241	-1.17 (inactive)	-0.895 (inactive)	-0.812 (inactive)	3.07	0.149 (inactive)	-0.057	-0.157	0.201	-0.128
